AMA1-RON2 inh: inhibitors of Plasmodium falciparum AMA1-RON2 interaction. hit rate 0.2% among 360,000. AlphaScreen AMA1-biotinylated RON2 peptide binding. AID 720542. Potency, µM (top dose mostly 58.2 µM), actives largely listed as inhibitors; further: nearly all actives have a fitted effect of over 45% in size
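AMA1 (3D7) with his tag at 25 nM final met compounds first, then biotinylated RON2 peptide at 25 nM; detection used donor plus acceptor beads, 10 µg/mL apiece, read by AlphaScreen after 30 min at room temperature.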
SARS PLP yeast: SARS-CoV PLP inhibition in yeast | Potency, µM (titrated, usually from 32.9 µM), hits mostly activators | hit rate 0.19% among 330,000 | S. cerevisiae expressing SARS-CoV PLpro, growth rescue; calls by dose curve; further: nearly all actives have a fitted effect of over 55% in size
HCV inhibitor: inhibitors of hepatitis C virus infection. Huh7.5.1 HCVcc-Cre infection, luciferase reporter, 44 h. Potency, µM (top dose mostly 41.8 µM), hits mostly inhibitors. hit rate 3.4% among 340,000
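HCVcc-Cre virus at an moi near 0.5 was added right after compound to cells cultured 4 h from seeding (1,000 cells/well). Luciferase activity was determined 44 h later, 15 min after substrate addition at RT.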
Pf growth 96h: P. falciparum growth inhibition at 96 hours; P. falciparum luciferase reporter growth, 96 h; Potency, µM (highest dose often 28.7 µM), usual class: inhibitors; hit rate 6.9% among 320,000; AID 504834
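P. falciparum expressing integrated firefly luciferase, in erythrocytes at 2% hematocrit, 0.05% parasitemia, incubated with compounds 96 h at 37 C, 5% CO2. Growth inhibition read as loss of luminescence; two-generation exposure targets delayed-death apicoplast inhibitors.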
NS1 function inh: influenza NS1 inhibition | Potency, µM (top dose mostly 46.1 µM) | hit rate 0.4% among 270,000; calls by dose curve; further: actives are rising curves; nearly all actives have a fitted effect of over 50% in size
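Recovery from NS1-induced slow growth read by OD600 in budding yeast switched to galactose assay medium (pH 6.0, -URA) at 1:100 dilution. Compound 23 nl per well; the matching strain lacking NS1 serves as control.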
Pf growth 48h: inhibits P. falciparum growth in the first generation, 48 h; P. falciparum luciferase growth in erythrocytes, 48 h; Potency, µM (top dose mostly 28.7 µM), usual class: inhibitors; hit rate 5.9% among 310,000; AID 504832
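Parasite viability was followed by luminescence of a genomically integrated firefly luciferase. Cultures held 0.1% parasitemia at 2% hematocrit (final), incubated under 5% CO2 at 37 C.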
Of the large screens only hits and unclear results are named; the others gave an inactive call; ! = not active in a repeat. Sampled rows, rich in hits. Any-hit rate of the full collection: about 12%. Unless noted, the call rests on the fitted dose curve; in most records, active means well fitted curve in the direction sought with a large enough effect; inconclusive means small, poorly fitted or top-dose-only effect, or another doubt; inactive means no such curve, though single readings can be large; an effect the other way counts as inactive or inconclusive.

Cc1ccc(NC(=S)N(CCCN(C)C)Cc2cc3cc4c(cc3[nH]c2=O)OCO4)c(C)c1	Pf growth 96h inconclusive, Pf growth 48h 9.3µM
COC(=O)C1=C(c2ccc(OCc3ccccc3)cc2)C[C@@H]2CC[C@H]1N2C(=O)NCc1cccc(OC)c1	HCV inhibitor 6.3µM, Pf growth 96h inconclusive, Pf growth 48h 3.7µM (no result: NS1 function inh)
O=C(OCCN1C(=O)c2cccc3c(N4CCOCC4)ccc(c23)C1=O)c1ccc(Cl)cc1Cl	HCV inhibitor inconclusive, Pf growth 96h inconclusive, NS1 function inh inconclusive, Pf growth 48h inconclusive
Cc1ccc(-n2nnc(-c3ccnc4ccccc34)n2)cc1	none
C/C(=N\NC(=O)c1ccco1)c1ccc(NC(=O)c2ccccc2)cc1	Pf growth 96h 13.1µM (no result: NS1 function inh)
Cc1cccc(NC(=O)CCN2CCC(C(N)=O)CC2)c1	Pf growth 96h 6.6µM
CC(C)[C@@H]1NC(=O)c2cc([N+](=O)[O-])cc(F)c2NCCC[C@@H](C(N)=O)NC(=O)[C@H](CO)NC1=O	Pf growth 96h 9.28µM (no result: AMA1-RON2 inh)
COc1ccc(-c2ccc3c(c2)c(Sc2ccccc2)c(-c2ccccc2)n3C)cc1	none (no result: SARS PLP yeast, HCV inhibitor, Pf growth 96h, NS1 function inh, Pf growth 48h)
N#Cc1nc(Cc2cccc3ccccc23)oc1N1CCOCC1	Pf growth 96h 2.1µM, Pf growth 48h inconclusive
CCOc1ccc(Br)cc1/C(C)=N\NC1=NCCN1	HCV inhibitor 4.5µM, Pf growth 48h inconclusive (no result: Pf growth 96h)
COc1ccc(Cn2c(O)c(C=Nc3ccc(OC)cc3)c3ccccc3c2=O)cc1	none
O=C(COC(=O)Cc1ccsc1)Nc1cccc(F)c1	HCV inhibitor inconclusive (no result: NS1 function inh)
COc1ccc(C(=O)C(O)C(c2ccc(C)cc2)N2CCOCC2)cc1OC (centres undefined)	none
Cc1cccc2c1N(C(=O)c1ccco1)C(C)(C)c1ssc(=S)c1-2	Pf growth 96h 5.2µM, Pf growth 48h inconclusive
COc1ccc([C@@H]2[C@@H]3C(=O)N(C(C)(C)C)C(=O)[C@@H]3[C@]3(Cc4ccccc4)C(=O)N(c4ccc(Br)cc4)C(=O)N23)cc1	Pf growth 96h 5.22µM, Pf growth 48h 4.15µM
Cc1nc2cc(NS(=O)(=O)c3c(C)c(C)cc(C)c3C)ccc2s1	HCV inhibitor 2.8µM, Pf growth 96h inconclusive, Pf growth 48h inconclusive
Cc1nnc(SCC(=O)Nc2nnc(SCc3cccc(Br)c3)s2)s1	Pf growth 96h 7.38µM
C/C(=N/NC(=O)c1cc(C)[nH]n1)c1ccncc1	Pf growth 96h inconclusive
CCCc1cc(=O)oc2cc(C)cc(OCC(=O)Nc3cccnc3)c12	HCV inhibitor inconclusive, Pf growth 96h 0.093µM, Pf growth 48h 0.15µM
CCc1ccc2[nH]c(=O)c(CN(CCCN3CCOCC3)C(=O)Nc3ccc(Cl)cc3)cc2c1	none
CCOC(=O)c1cnc[nH]c1=O	none (no result: SARS PLP yeast, Pf growth 96h, NS1 function inh, Pf growth 48h)
COc1ccc(C(=O)Nc2nc3ccccc3[nH]2)cc1S(=O)(=O)N1CCOCC1	none
Cc1cc(Cl)ccc1OCC(=O)Nc1cccc(S(=O)(=O)N2CCCC2)c1	HCV inhibitor 7.9µM, Pf growth 96h inconclusive, Pf growth 48h inconclusive (no result: NS1 function inh)
Cc1cccc(OCC(=O)NC(Cc2c[nH]c3ccccc23)C(=O)O)c1C (centres undefined)	Pf growth 48h inconclusive (no result: NS1 function inh)
COc1ccc(NC(=O)CSc2ccccc2)cc1S(=O)(=O)N1CCOCC1	Pf growth 96h 11.7µM
Cc1ccc(-c2cc(C(=O)N/N=C/c3c(C)nn(-c4ccccc4)c3C)n[nH]2)s1	HCV inhibitor 8.9µM, Pf growth 48h inconclusive
N#CC12CCCCC1CC1CCCCC1(C#N)N2Cc1ccccn1 (centres undefined)	Pf growth 96h 9.3µM, Pf growth 48h inconclusive
